Compound activity deposited in PubChem by National Center for Advancing Translational Sciences (NCATS).
This is a sample that favours compounds with a hit; in the whole collection about 16% have one here.
uPA surface inh – qHTS for Inhibitors of Cell Surface uPA Generation. AID 540303, 2011. cell surface uPA generation assay, qHTS. actives 0.31% (n = 330,000). Potency, µM (doses to about 38.3 µM), for the others: top-dose activity change, negative = inhibition, usual class: inhibitors; active means well fitted inhibition curve with a large enough effect; inconclusive means small, poorly fitted or top-dose-only effect; inactive means no such curve, though single readings can be large or run the other way; tested in mouse RAW 264.7 cells; further: potency means the concentration at half of the fitted maximal effect; on the % scale 0 is the no-effect control and ±100 the full control effect; nearly all actives have a fitted effect of over 55% in size
TDP1 block – qHTS Assay for Inhibitors of Tyrosyl-DNA Phosphodiesterase (TDP1) | Tyrosyl-DNA phosphodiesterase 1 (Homo sapiens), Q9NUW8 | recombinant TDP1, AlphaScreen DNA substrate cleavage | Potency, µM (doses to about 130 µM), inactives show at the highest dose activity change, negative = inhibition, usual class: inhibitors | actives 0.28% (n = 350,000) | AID 485290, 2010; further: potency means the concentration at half of the fitted maximal effect; on the % scale 0 is the no-effect control and ±100 the full control effect; nearly all actives have a fitted effect of over 40% in size
Target sequence (Q9NUW8 whole entry, looked up): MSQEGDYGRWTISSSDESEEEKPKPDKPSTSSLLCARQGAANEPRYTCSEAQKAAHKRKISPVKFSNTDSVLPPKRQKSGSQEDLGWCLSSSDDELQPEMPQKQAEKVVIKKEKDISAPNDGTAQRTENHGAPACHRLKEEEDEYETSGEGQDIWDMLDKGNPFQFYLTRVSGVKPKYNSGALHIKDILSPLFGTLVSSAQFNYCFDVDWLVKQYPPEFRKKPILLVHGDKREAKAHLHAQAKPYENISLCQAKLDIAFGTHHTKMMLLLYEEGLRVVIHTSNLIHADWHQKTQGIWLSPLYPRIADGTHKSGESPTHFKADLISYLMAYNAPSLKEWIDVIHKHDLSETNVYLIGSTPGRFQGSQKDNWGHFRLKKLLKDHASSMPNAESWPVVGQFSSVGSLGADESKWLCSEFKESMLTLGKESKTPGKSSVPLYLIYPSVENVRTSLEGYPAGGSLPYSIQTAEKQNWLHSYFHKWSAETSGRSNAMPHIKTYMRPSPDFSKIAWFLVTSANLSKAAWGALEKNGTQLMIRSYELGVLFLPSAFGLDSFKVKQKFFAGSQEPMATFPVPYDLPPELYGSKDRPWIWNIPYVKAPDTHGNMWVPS
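Recombinant E. coli-expressed Tdp1 (1 nM) preincubated with compound 15 min at RT, then 5'-biotin/3'-phosphotyrosine-FITC DNA substrate (15 nM) added for 5 min. AlphaScreen beads (10 ug/ml) added, 10 min RT; tyrosine-FITC cleavage read as signal loss.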
TDP1 cell noCPT – qHTS for Inhibitors of human tyrosyl-DNA phosphodiesterase 1 (TDP1): qHTS in cells in absence of CPT; Potency, µM (doses to about 46.2 µM), inactives show top-dose activity change, negative = growth inhibition, usual class: inhibitors; AID 686978, 2013; DT40 Tdp1-/- hTDP1 cells, no CPT, ATP luminescence, 48 h; actives 15% (n = 420,000); further: potency means the concentration at half of the fitted maximal effect; on the % scale 0 is the no-effect control and ±100 the full control effect; nearly all actives have a fitted effect of over 55% in size
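Luminescent ATP content (CellTiter-Glo) served as the growth readout. Knockout chicken DT40 cells expressing human TDP1 were exposed to compounds without camptothecin for a minimum 48 hr at 37 °C.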
miR-21 act – qHTS Assay for Modulators of miRNAs and/orActivators of miR-21; Potency, µM (top dose mostly 38.3 µM), without a hit: top-dose activity change, positive = activation, hits mostly activators; HeLa miR-21 FLuc reporter, luciferase, 48 h; 340,000 tested, under 10 active;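 further: % of control where 0% means no effect; miR-21 action dims this reporter so a rising signal means less miR-21 action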
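HeLa miR-21-FLuc reporter line, endogenous miR-21; 2000 cells/well in DMEM/10% FBS; compound titration up to ~40uM final, 48 h, 37 degree Celsius; luciferase detection reagent, 15 min lysis, CCD luminescence.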
TDP1 cell CPT – qHTS for Inhibitors of human tyrosyl-DNA phosphodiesterase 1 (TDP1): qHTS in cells in presence of CPT; chicken DT40 Tdp1-/-;hTDP1 cells + 20 nM CPT, ATP luminescence, 48 h; Potency, µM (titrated, usually from 46.2 µM), without a hit: at the highest dose activity change, negative = growth inhibition, hits mostly inhibitors; actives 12% (n = 420,000); further: potency means the concentration at half of the fitted maximal effect; on the % scale 0 is the no-effect control and ±100 the full control effect; nearly all actives have a fitted effect of over 55% in size
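Chicken DT40 Tdp1-/- cells stably complemented with human TDP1 were seeded at 400 cells/well in medium containing 20 nM camptothecin, exposed to pin-transferred compounds, and grown at 37 °C for at least 48 hr. Viability was read as ATP luminescence.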
Active calls of the source: *; u = inconclusive; x = no result given; [ ] = dose if it differs, or a comment. Unless noted, the call rests on the fitted dose curve; in most records, active means well fitted curve in the direction sought with a large enough effect; inconclusive means small, poorly fitted or top-dose-only effect, or another doubt; inactive means no such curve, though single readings can be large; an effect the other way counts as inactive or inconclusive.

SMILES	uPA surface inh	TDP1 block	TDP1 cell noCPT	miR-21 act	TDP1 cell CPT
COc1ccc(CCNC(=O)CN(C2CCCCC2)S(C)(=O)=O)cc1OC	2.5%	5.2%	-20.5%	-3.3%	-11.4%
CCN(CC)S(=O)(=O)c1ccc(OC)c(NC(=O)c2ccc(=O)[nH]c2)c1	-0.9%	1.2%	-22.4%	-4.8%	-11.6%
Cc1ccc(N=Cc2cc3c(cc2O)OC(N)=C(C#N)C3c2ccccc2)cc1 (centres undefined)	-5.2%	8.1%	16.4µM*	u	u
Cc1ccc(SCc2nc3ccccc3n2CC(=O)Nc2ccc(Cl)cc2)cc1	x	4.0%	u	-10.7%	20.6µM*
COC(=O)c1ccc(/C=N/NC(=O)c2ccccc2Cl)cc1	-5.4%	9.1%	u	-24.4%	u
Cc1cc2cc(C(c3nnnn3Cc3ccccc3)N3CCc4ccccc43)c(=O)[nH]c2cc1C (centres undefined)	x	-3.4%	u	-1.8%	u
N#Cc1ccc(Oc2ccc(S(=O)(=O)N3CCCC3)cn2)cc1	5.1%	-2.5%	u	x	-17.4%
COc1ccc(-n2c(O)c(/C=N/Nc3nc(C)cc(C)n3)c3ccccc3c2=O)cc1OC	-5.1%	10.1%	u	6.5%	u
COc1ccc(-n2c(-c3ccc(Br)cc3)c[n+]3c2SC(C)C3)cc1 (centres undefined)	-6.7%	1.2%	1.16µM*	u	1.64µM*
CCOc1ccc(C2=Nc3ccc(Br)cc3C(c3ccc(N4CCOCC4)cc3)=NN2)cc1	5.3%	4.4%	14.6µM*	-51.1%	u
COc1ccc(NC(=O)/C(Cl)=C(/Cl)S(=O)(=O)Cc2ccc(C)cc2)cn1	-10.3%	8.0%	0.82µM*	u	0.517µM*
CCN(C(=O)COC(=O)CN1C(=O)c2ccccc2C1=O)c1ccccc1	7.7%	1.2%	10.2%	x	6.9%
CCc1ccc(C(C(=O)NC2CCCCC2)N(C(=O)c2csnn2)C2CC2)cc1 (centres undefined)	-1.4%	-3.8%[0.0935 µM]	u	0.5%	16.4µM*
CCC(C)(C)c1ccc(OCCCC[n+]2ccccc2)c(C(C)(C)CC)c1	11.2µM*	1.2%	0.0116µM*	u	0.581µM*
COc1ccc(-c2nc(-c3ccccn3)no2)cc1	1.41µM*	-2.6%	u	u	14.6µM*
Cc1ccsc1CNC(=O)C1(C)CCN1C(=O)C(C)C (centres undefined)	x	x	-4.8%	x	12.0%
Nc1ccc(/C=C/C(=O)c2ccco2)cc1	-4.1%	0.6%	u	-34.8%	-18.7%
CCOc1ccc2ccccc2c1/C=N/NC(=O)CNC(=O)Cc1ccccc1	-17.6%	-2.7%	0.8%	-7.2%	18.4µM*
O=C(CNc1cccc([N+](=O)[O-])c1)N/N=C/c1ccc([N+](=O)[O-])o1	-17.1%	5.4%	2.59µM*	23.9%	2.91µM*
Cc1ccccc1-n1nc(C(=O)c2cccs2)cc(-c2nc3ccccc3[nH]2)c1=N	0.4%	9.8%	7.31µM*	-1.6%	11.6µM*
COc1ccc(-n2c(CCNC(=O)c3ccc(-c4cccc(F)c4)cc3)nnc2SC)cc1	x	x	u	x	-0.9%[9.04 µM]
COC(=O)C(NC(=O)c1ccccc1)=C(C)C	-1.9%	2.1%	u	-3.1%	18.4µM*
COc1ccc(CCn2c(-c3ccco3)nc3ccccc3c2=O)cc1OC	4.2%	3.1%	2.59µM*	20.7%	2.59µM*
C[C@@H]1COC(=O)[C@@H](CC(=O)OC(C)(C)C)C/C=C\C[C@H](CC(=O)N(CCO)Cc2ccccc2)C(=O)N1	5.2%	1.6%	u	x	u
CCCCCCCC(=O)OCC(O)CO (centres undefined)	14.2%	8.2%	5.0%	0.0%	-4.9%
N#CC(C(=O)OC1CCCCC1)c1nc2ccccc2nc1N1CCOCC1 (centres undefined)	2.7%	-3.2%	u	-2.3%	u
CCCN1CCc2c(sc3nc(SCC)n(-c4ccccc4)c(=O)c23)C1	-4.5%	x	14.6µM*	15.8%	u
